This is part of a sample that, as a whole, favours compounds with a hit. Of some 83,000 tested, about 20% had one in any assay.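 For each line, cells grew in 96-well plates with the test compound present at a single concentration for 48 hours.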 Unmarked numbers belong to inactive results. Activity calls are given as the source filed them.

In this assay the test system is HCT-116 colon. Description: NCI-60 one-dose screen, 48 h (100 = growth as untreated, 0 = no growth, -100 = all killed). The note with it: 10 µM. Here is the method:
Growth inhibition of the HCT-116 human tumor cell line is measured as a screen for anti-cancer activity. Cells are grown in 96 well plates and exposed to the test compound for 48 hours. Compounds are tested at a single concentration, which is 10^-5 M for most compounds. The reported endpoint is percent growth (GI% or GIPRCNT), where numbers from 0 - 100% represent growth inhibition, and numbers from -100% - 0 represent cell death. For example, a value of 40 represents 60% growth inhibition. A value of 0 means no net growth occurred over the course of the experiment. A value of -40 indicates 40% of cells at the beginning of the experiment died by the end of the experiment. A value of -100 means all cells are dead at the end of the experiment.
NCI-60 Human Tumor Cell Lines Screen was performed using the standard one-dose NCI protocol, which is described in more detail at https://dtp.cancer.gov/discovery_development/nci-60/default.htm.
Compounds with GIPRCNT values below 10 were considered active. Activity score was based on GIPRCNT using the following formula: […]
Score is 0 for GIPRCNT values of 100 or above, 50 for GIPRCNT values of 0, and 100 for GIPRCNT values of -100.
As for `COc1ccc(Cl)cc1-n1nnc(-c2nc3ccccc3[nH]2)c1N`, the growth was 55.4%.

Take `Fc1ccc2nc(-c3nc(-c4ccccc4)n4ccccc34)[nH]c2c1`: the growth is -31.2% (active).

Turning to `O=C1/C(=C\c2ccc(Br)cc2)CN(C(=O)c2ccccc2F)C/C1=C\c1ccc(Br)cc1`, the growth was -76.1% (active).

As for `O=C(O)CN1C(=O)c2cccc3cccc(c23)C1=O`, the growth was 102%.

`COc1ccc(-c2nn(-c3cccc(NC(=O)c4cc(C(F)(F)F)cc(C(F)(F)F)c4)c3)cc2-c2ccncc2)cc1Cl`: the growth was 57.6%.

Turning to `CC1=C(N2CCOCC2)C(N2CCOCC2)=C(C)C(=O)C1=O`, the growth was 108%.

`COc1cccc(-c2cc(-c3cccc(NS(C)(=O)=O)c3)nc(N)c2C#N)c1O`: the growth is 24.7%.

Regarding `O=C(CNC(=O)OCc1ccccc1)NCC(=O)Oc1ccc([N+](=O)[O-])cc1`, the growth was 93.7%.

With `COc1ccc2c(c1)C(=O)c1c-2c(OCCN2CCCCC2)nc2ccc(OC)cc12`, the growth is 7.15% (active).

Regarding `COc1ccc(C2=NN(C(=O)c3ccc(S(C)(=O)=O)cc3)C(c3ccc(OC)c(OC)c3)C2)c(OC)c1` (stereo not given), the growth was 82.7%.

With `Nc1c(C(=O)Nc2cccc(F)c2)sc2nc3c(cc12)C(=O)CCC3`, the growth was 29%.

As to `CCN(CC)CCNC(=O)c1ccc(NC(C)=O)cc1`, the growth was 105%.

Turning to `Cn1c(C(N)=O)cc2c1-c1nc(Nc3ccccc3)ncc1CCC2`, the growth was 25.8%.

Turning to `Cc1nc2oc3ccccc3c(=O)c2cc1C(=O)NCc1ccccc1`, the growth was 59.8%.

`COC(=O)C(=C\c1ccc2c(c1)OCO2)/C(=C/c1ccc2c(c1)OCO2)C(=O)OC`: the growth was 92.9%.

Regarding `C#Cc1ccc(-n2c(/C=C/c3ccc(O)cc3)nc3ncccc3c2=O)cc1`, the growth is 48.5%.

Regarding `CSc1nn(-c2ccccc2)c2ncnc(Oc3ccc(C)cc3)c12`, the growth is 85.3%.

For the molecule `O=C1C(c2ccccc2)C2C=CC(C2)N1O` (stereo not given), the growth was 104%.

With `COc1cc(-c2nc(-c3nnc(-c4ccccc4Cl)o3)c3ccccn23)cc(OC)c1OC`, the growth is 97%.

As for `FC(F)(F)c1ccc(-c2cnc(Cl)nc2N2CCC3(CC2)OCCO3)cc1`, the growth was 82.7%.

`C=C1c2c(C)nn(-c3ccc(OC)cc3)c2N(C)C23C[C@@H]1C1(C)c4c(C)nn(-c5ccc(OC)cc5)c4N(C)C(C)(C[C@H]12)C3` (stereo not given in full): the growth is 16.7%.

`Oc1[nH]c2ccc(Cl)cc2c1/C=c1/ccc2c(c1)N=C(c1cc(F)cc(F)c1)N=2`: the growth is 52.2%.

With `Cc1cccc(NC2=C(C#N)C(=O)NC3(CCCC3)S2)c1`, the growth was 105%.

In the case of `O=[N+]([O-])c1cccc(-c2ncc(-c3ccc(Cl)cc3Cl)[nH]2)c1`, the growth was 13.5%.

For `COc1cc2cc3c(nc2cc1OC)CCN3Cc1ccc(NC(=O)Nc2ccc(F)cc2F)cc1`, the growth was 81.3%.

For `S=c1[nH]ccn1-c1c(Cl)cccc1Cl`, the growth is 93.9%.

In the case of `COc1cc(-c2nc(Nc3nc4ccccc4s3)[nH]c(=O)c2C#N)cc(OC)c1O`, the growth is 94.7%.

With `C/C(N)=C(\C#N)C(=O)c1ccccc1`, the growth is 102%.

As to `N#Cc1cccc(OCc2nc(N)nc(N)c2-c2ccc(Cl)c(Cl)c2)c1`, the growth was 12.1%.

As for `O=c1[nH]c(-c2ccc(Cl)cc2)nc2sc3c(c12)CCCC3`, the growth was 60.9%.

As to `Cc1cccc2c1O/C(=C\c1ccc([N+](=O)[O-])o1)C2=O`, the growth is -53.2% (active).

Turning to `O=C(Nc1ccncc1)C(=O)c1cn(S(=O)(=O)c2cccc(Cl)c2)c2ccccc12`, the growth was 24%.

Regarding `CS(=O)(=O)Nc1ccc(Nc2c3ccccc3nc3cc(N)ccc23)cc1`, the growth was 28%.

In the case of `COc1ccc(-c2ccc(-c3ccc(C(=N)N)cn3)o2)cc1`, the growth is 45.9%.

For `COc1cc(/C=C2\Oc3cc(OCC(=O)c4ccccc4)ccc3C2=O)cc(OC)c1OC`, the growth is 106%.

Take `Nc1cc2c(cc1Cl)-c1ccc([N+](=O)[O-])cc1/C2=N\O`: the growth is 43.2%.

On to `COc1cc2nc(Nc3cccc(NC(C)=O)c3)nc(N)c2cc1OC`, for which the growth was 95.9%.

For the molecule `O=C(Nc1cccc(-n2cc(-c3ccncc3)c(-c3cc(O)cc(Cl)c3)n2)c1)c1ccc(N2CCOCC2)c(C(F)(F)F)c1`, the growth was 12.7%.

With `COc1ccc2c(c1)/C(=C\c1c[nH]c3ccc(OC)cc13)C(=O)N2`, the growth was 30.1%.

For the molecule `CCOCC(=O)C(C#N)c1ccc(Cl)c(Cl)c1` (stereo not given), the growth is 105%.

The values above are taken from PubChem BioAssay (NCI).
